Assay outcomes: PubChem BioAssay, several laboratories
CYP2C9 activ = CYP2C9 (human) activation; P11712; recombinant CYP2C9, luciferin-H conversion, luminescence; active compounds read high; factor 1 = untreated enzyme, 0 = blocked; hit rate 1.4% among 96,000; activation factor at 5 µM;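 active = activation factor of 2 or more for CYP2C9 at a 5 µM dose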
CYP2C19 activ = activators of human cytochrome P450 2C19. recombinant CYP2C19, luciferin-H EGE luminescence; active compounds read high; 0 = fully inhibited enzyme, 1 = untreated enzyme. activation factor at 5 µM. 96,000 tested, under 10 active;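 active = activation factor of at least 2 at 5 µM in the primary screen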
Target sequence (P33261 whole entry, looked up): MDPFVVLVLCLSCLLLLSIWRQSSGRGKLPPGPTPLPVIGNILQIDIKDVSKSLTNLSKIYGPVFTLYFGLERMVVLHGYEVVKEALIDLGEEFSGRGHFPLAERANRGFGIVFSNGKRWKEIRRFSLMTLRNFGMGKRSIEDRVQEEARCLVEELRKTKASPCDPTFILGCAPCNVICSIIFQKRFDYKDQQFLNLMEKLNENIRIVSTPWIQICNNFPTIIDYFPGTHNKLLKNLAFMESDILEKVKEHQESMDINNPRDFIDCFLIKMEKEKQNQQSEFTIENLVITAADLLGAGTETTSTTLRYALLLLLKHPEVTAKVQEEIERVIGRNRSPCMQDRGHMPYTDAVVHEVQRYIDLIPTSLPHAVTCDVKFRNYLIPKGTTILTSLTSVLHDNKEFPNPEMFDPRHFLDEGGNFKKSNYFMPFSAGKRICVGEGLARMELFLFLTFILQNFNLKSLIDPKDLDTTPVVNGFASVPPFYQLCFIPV
CYP2C9 inhib = inhibitors of human CYP2C9. inhibition, % at 5 µM. P11712. hit rate 20% among 96,000. CYP2C9 Supersomes, luciferin-H conversion, luminescence;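 active = blocking of liver enzyme CYP2C9 beyond about 50% at 5 µM, limit read from the data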
CYP2C19 inhib = inhibitors of human CYP2C19; P33261; CYP2C19 Supersomes, luciferin-H EGE luminescence, 30 min; inhibition, % at 5 µM; hit rate 21% among 96,000;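 active = CYP2C19 inhibition above a set limit at 5 µM in the primary screen, cut at about 50% in these data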
MRP1 act = activators of MRP-1; viability increase, % at 10 µM; hit rate 0.61% among 140,000; H69AR cells + doxorubicin, viability rescue, CellTiter-Glo;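 active = viability gain under doxorubicin at or above a set limit, the compound median plus 3 SD, cut at about 4.7% in these data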;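 note: MRP-1 overexpressing cells given doxorubicin 25 µM after compound pretreatment; 18-22 h compound pretreatment then 72 h with doxorubicin before readout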
MRP reversal = reverses drug resistance mediated by MRP. H69AR cells + 2 uM doxorubicin, CellTiter-Glo, 72 h. differential viability (reversal), % at 10 µM. hit rate 0.04% among 85,000. AID 602;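 active = viability drop by adding the cancer drug above about 55%, with treated viability meeting a 40% cutoff, limit read from the data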;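 note: larger differential means the compound sensitizes cells more to doxorubicin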
Hits are given with their value. Only some compounds are listed: those with a hit (about 21% of all), similar ones and a draw of the others.

Results for O=C(COC(=O)c1ccc(Cl)c(S(=O)(=O)N2CCN(c3ccc(F)cc3)CC2)c1)Nc1cccc(Cl)c1 ?
MRP1 act: inactive

Results for COc1ccc(C(=O)NC(Cc2ccccc2)c2ccc3c(c2)OCCCO3)cc1 (stereo not drawn) ?
CYP2C9 activ: inactive; CYP2C19 activ: inactive; CYP2C9 inhib: 56.7; CYP2C19 inhib: inactive; MRP1 act: inactive

How did CC(C)CC(=O)NC(Nc1ccccc1F)C(Cl)(Cl)Cl (stereo not drawn) do in these assays?
CYP2C9 activ: inactive; CYP2C19 activ: inactive; CYP2C9 inhib: 57.8; CYP2C19 inhib: 51.6; MRP1 act: inactive

What do the screens show for `CCOC(=O)C(NCc1ccc2c(c1)OCO2)(NC(=O)CC)C(F)(F)F` (stereo not drawn)?
CYP2C9 activ: inactive; CYP2C19 activ: inactive; CYP2C9 inhib: 88; CYP2C19 inhib: 97; MRP1 act: inactive; MRP reversal: inactive

Results for CC(=O)[C@@H]1[C@@H]2C(=O)N(C3CCCCC3)C(=O)[C@@H]2C2c3ccccc3C=CN21 (stereo partly drawn) ?
CYP2C9 activ: inactive; CYP2C19 activ: inactive; CYP2C9 inhib: inactive; CYP2C19 inhib: inactive; MRP1 act: inactive; MRP reversal: inactive

How did CC(C)CCNC(=O)CSc1nc2ccsc2c(=O)n1NC(=O)c1ccccc1 do in these assays?
CYP2C9 activ: inactive; CYP2C19 activ: inactive; CYP2C9 inhib: inactive; CYP2C19 inhib: inactive; MRP1 act: inactive; MRP reversal: inactive

What do the screens show for `CCOc1ccc(-n2cc(C(=O)Nc3cccc(C)n3)c3cc(OC)c(OC)cc3c2=O)cc1`?
MRP reversal: inactive

What do the screens show for `COc1cc(Nc2nc3ccccc3n3nnnc23)cc(OC)c1OC`?
CYP2C9 activ: inactive; CYP2C19 activ: inactive; CYP2C9 inhib: 68.8; CYP2C19 inhib: inactive; MRP1 act: inactive; MRP reversal: inactive

How did CN(C)S(=O)(=O)N1CCN(Cc2ccccc2)CC1 do in these assays?
CYP2C9 activ: inactive; CYP2C19 activ: inactive; CYP2C9 inhib: inactive; CYP2C19 inhib: 93; MRP1 act: inactive; MRP reversal: inactive

Results for CCCCCOc1ccc(NC(=O)CSc2cccc3cccnc23)cc1 ?
MRP1 act: inactive

What do the screens show for `N#CC(C#N)=C/C(C#N)=C(/N)N1CCN(c2ccc(Cl)cc2)CC1`?
CYP2C9 activ: inactive; CYP2C19 activ: inactive; CYP2C9 inhib: inactive; CYP2C19 inhib: inactive; MRP1 act: inactive

What do the screens show for `Cc1ccc(-n2c(C)cc(/C=C3\NC(=O)NC3=O)c2C)c(C)c1`?
MRP1 act: inactive

How did CN(C)S(=O)(=O)N1CCC(Cc2ccccc2)CC1 do in these assays?
MRP1 act: inactive; MRP reversal: inactive

How did Cc1cccc(NC(=S)NCc2cccs2)c1C do in these assays?
CYP2C9 activ: inactive; CYP2C19 activ: inactive; CYP2C9 inhib: inactive; CYP2C19 inhib: 52; MRP1 act: inactive; MRP reversal: inactive

How did CCNC(=O)NC(=O)CSc1cccc(C(F)(F)F)c1 do in these assays?
CYP2C9 activ: inactive; CYP2C19 activ: inactive; CYP2C9 inhib: inactive; CYP2C19 inhib: 77; MRP1 act: inactive; MRP reversal: inactive

Results for Cc1c(C(=O)OCC(C)C)[nH]c2c1C(=O)CC(c1cccs1)C2 (stereo not drawn) ?
CYP2C9 activ: inactive; CYP2C19 activ: inactive; CYP2C9 inhib: 92; CYP2C19 inhib: 80; MRP1 act: inactive; MRP reversal: inactive

Results for Cc1cccc(-c2c3c(=O)n(C)c(=O)n(C)c3cn2C2CCCCC2)c1 ?
CYP2C9 activ: inactive; CYP2C19 activ: inactive; CYP2C9 inhib: inactive; CYP2C19 inhib: inactive; MRP1 act: inactive; MRP reversal: inactive

What do the screens show for `CC1(C)CC(=O)C(/C=N/c2ncccc2C(=O)O)=C(O)C1`?
CYP2C9 activ: inactive; CYP2C19 activ: inactive; CYP2C9 inhib: inactive; CYP2C19 inhib: inactive; MRP1 act: inactive; MRP reversal: inactive

What do the screens show for `CCOC(=O)c1cc(-c2ccccc2)sc1NC(=O)CN1C(=O)NC(CC)(c2ccccc2)C1=O` (stereo not drawn)?
CYP2C9 activ: inactive; CYP2C19 activ: inactive; CYP2C9 inhib: 88.7; CYP2C19 inhib: inactive; MRP1 act: inactive

Results for CC(=O)Nc1ccc(S(=O)(=O)NCc2ccc3c(c2)cc(C)n3C)cc1 ?
CYP2C9 activ: inactive; CYP2C19 activ: inactive; CYP2C9 inhib: inactive; CYP2C19 inhib: inactive; MRP1 act: inactive; MRP reversal: inactive

What do the screens show for `CCn1c(SCC(=O)Nc2nccs2)nnc1-c1ccccc1`?
CYP2C9 activ: inactive; CYP2C19 activ: inactive; CYP2C9 inhib: 52; CYP2C19 inhib: 92; MRP1 act: inactive; MRP reversal: inactive

What do the screens show for `NC(=O)CN(c1ccccc1)C1SC(=O)N(Cc2ccccc2)C1=O` (stereo not drawn)?
CYP2C9 activ: inactive; CYP2C19 activ: inactive; CYP2C9 inhib: inactive; CYP2C19 inhib: 52.4; MRP1 act: inactive; MRP reversal: inactive

Results for O=C(CCc1ccccc1)c1ccc2c(c1)OCCCO2 ?
CYP2C9 activ: inactive; CYP2C19 activ: inactive; CYP2C9 inhib: inactive; CYP2C19 inhib: inactive; MRP1 act: inactive; MRP reversal: inactive

How did COc1ccc(-c2n[nH]c(=S)o2)c(OC)c1 do in these assays?
CYP2C9 activ: inactive; CYP2C19 activ: inactive; CYP2C9 inhib: inactive; CYP2C19 inhib: inactive; MRP1 act: inactive

What do the screens show for `Cc1ccc(S(=O)(=O)NC(=O)c2cccn2C)cc1`?
CYP2C9 activ: inactive; CYP2C19 activ: inactive; CYP2C9 inhib: inactive; CYP2C19 inhib: inactive; MRP1 act: inactive; MRP reversal: inactive

How did c1ccc(-n2nnnc2-n2nnc3ccccc32)cc1 do in these assays?
CYP2C9 activ: inactive; CYP2C19 activ: inactive; CYP2C9 inhib: inactive; CYP2C19 inhib: 93.9; MRP1 act: inactive; MRP reversal: inactive

What do the screens show for `COc1cc(Br)c(S(=O)(=O)Nc2c(C)n(C)n(-c3ccccc3)c2=O)cc1OC`?
CYP2C9 activ: inactive; CYP2C19 activ: inactive; CYP2C9 inhib: inactive; CYP2C19 inhib: inactive; MRP1 act: inactive

How did CC(C)[C@H](NC(=O)OCc1ccccc1)C(=O)OCC(=O)NC1CCCCC1 do in these assays?
CYP2C9 activ: inactive; CYP2C19 activ: inactive; CYP2C9 inhib: 81.0; CYP2C19 inhib: 77.9; MRP1 act: inactive; MRP reversal: inactive

What do the screens show for `CCOc1ccc(NC(=O)CSc2nnc(C34CC5CC(CC(C5)C3)C4)n2C)cc1`?
CYP2C9 activ: inactive; CYP2C19 activ: inactive; CYP2C9 inhib: inactive; CYP2C19 inhib: inactive; MRP1 act: inactive; MRP reversal: inactive

How did CCc1cccc(CC)c1NC(=S)NCC(c1cccnc1)N1CCOCC1 (stereo not drawn) do in these assays?
MRP1 act: inactive

How did Clc1ccc(CN2CCC(c3nc4ccc(Cl)cc4[nH]3)CC2)cc1 do in these assays?
CYP2C9 activ: inactive; CYP2C19 activ: inactive; CYP2C9 inhib: inactive; CYP2C19 inhib: inactive; MRP1 act: inactive

What do the screens show for `O=C1C(=C2SCCCS2)CC/C1=C\c1ccc(F)cc1`?
CYP2C9 activ: inactive; CYP2C19 activ: inactive; CYP2C9 inhib: inactive; CYP2C19 inhib: 51.4; MRP1 act: inactive

Results for CC1CCN(S(=O)(=O)Cc2ccccc2Cl)CC1 ?
CYP2C9 activ: 3.4; CYP2C19 activ: inactive; CYP2C9 inhib: inactive; CYP2C19 inhib: 96; MRP1 act: inactive

How did O=C(NCc1cccnc1)c1ccccc1[N+](=O)[O-] do in these assays?
MRP1 act: inactive
